Source: PubChem BioAssay (National Center for Advancing Translational Sciences (NCATS))
In the library only some 12% were active in any assay of this set; here they are far more common.
PLK1 PBD block: qHTS for Inhibitors of PLK1-PDB (polo-like kinase 1 - polo-box domain): Primary Screen; Plk1 PBD binding of FITC phosphopeptide, fluorescence polarization; 360,000 tested, 2.8% active; AID 720504, 2013; Potency, µM, actives largely listed as inhibitors; also: series mostly up to about 57 µM; nearly all actives have a fitted effect of over 65% in size
JMJD2A Tudor: qHTS Assay for Inhibitors of JMJD2A-Tudor Domain; AlphaScreen JMJD2A-Tudor / H3K4me3 peptide binding; Lysine-specific demethylase 4A (Homo sapiens), O75164; AID 504339, 2011; 390,000 tested, 4.4% active; Potency, µM (top dose mostly 114 µM), usual class: inhibitors; also: nearly all actives have a fitted effect of over 50% in size
Sfp PPTase inh: qHTS Assay for Inhibitors of Bacillus subtilis Sfp phosphopantetheinyl transferase (PPTase); 4'-phosphopantetheinyl transferase ffp (Bacillus subtilis), Q9F4F7; Biochemical Sfp PPTase activity, qHTS; Potency, µM, usual class: inhibitors; 310,000 tested, 3.5% active; AID 1490, 2009;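 also: the enzyme is Sfp with the accession as filed and its product quenches rhodamine fluorescence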
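Compounds were incubated with enzyme (final 15 nM) for 15 min at room temperature before substrate addition started the reaction. Fluorescence at 525 nm excitation, 598 nm emission was recorded immediately and after 30 minutes.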
HP1b chromo inh: HTS for Inhibitors of HP1-beta Chromodomain Interactions with Methylated Histone Tails; Chromobox protein homolog 1 (Homo sapiens), P83916; AlphaScreen HP1-beta / biotin-H3K9me3 peptide binding; Potency, µM (highest dose often 114 µM), hits mostly inhibitors; 390,000 tested, 0.56% active; AID 540317, 2011; also: nearly all actives have a fitted effect of over 70% in size
Target sequence (P83916 whole entry, looked up): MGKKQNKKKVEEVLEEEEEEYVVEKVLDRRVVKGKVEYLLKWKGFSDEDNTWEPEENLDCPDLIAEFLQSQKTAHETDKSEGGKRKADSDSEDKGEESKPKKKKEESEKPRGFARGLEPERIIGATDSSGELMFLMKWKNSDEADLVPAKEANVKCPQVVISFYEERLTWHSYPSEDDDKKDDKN
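Compound inhibition of the preformed complex between 50 nM HP1-beta and 50 nM biotinylated H3K9me3 peptide was read by AlphaScreen. Buffer was PBS pH 7.4 with 0.01% Tween-20. Incubations ran 30 min at room temperature, with 10 ug/mL donor/acceptor beads.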
BAZ2B inh: qHTS Assay for Inhibitors of BAZ2B. Bromodomain adjacent to zinc finger domain protein 2B (Homo sapiens), Q9UIF8. AlphaScreen BAZ2B-H3K14Ac peptide displacement. Potency, µM (top dose mostly 114 µM), most hits filed as inhibitors. 360,000 tested, 4.4% active; also: nearly all actives have a fitted effect of over 60% in size
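Multi-concentration screen (max 110 uM) measuring displacement of acetylated histone H3 peptide from BAZ2B by AlphaScreen, using 50 nM protein, 50 nM peptide and 10 ug/mL streptavidin donor plus Ni-chelate acceptor beads.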
G9a block: qHTS Assay for Inhibitors of Histone Lysine Methyltransferase G9a; 350,000 tested, 8.8% active; Potency, µM (highest dose often 102 µM), most hits filed as inhibitors; G9a H3K9 monomethylation, AlphaScreen, 2 h; Histone-lysine N-methyltransferase EHMT2 (Homo sapiens), Q96KQ7; also: nearly all actives have a fitted effect of over 75% in size
Target sequence (Q96KQ7 913-1193 limits assumed): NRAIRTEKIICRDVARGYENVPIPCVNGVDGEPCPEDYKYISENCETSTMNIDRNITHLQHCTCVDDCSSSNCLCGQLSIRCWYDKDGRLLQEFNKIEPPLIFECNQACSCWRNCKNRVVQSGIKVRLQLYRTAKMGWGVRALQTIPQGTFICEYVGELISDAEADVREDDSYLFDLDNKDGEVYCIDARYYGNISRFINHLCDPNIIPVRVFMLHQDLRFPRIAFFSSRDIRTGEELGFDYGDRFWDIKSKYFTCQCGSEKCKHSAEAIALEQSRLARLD
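AlphaScreen detection with an anti-monomethyl H3K9 antibody quantified product after a 2 h room-temperature reaction containing 500 nM biotinylated H3K9 peptide, 20 µM SAM and 20 nM enzyme, which had been preincubated 15 min with compound.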
Hits are given with their value; n = inactive; u = inconclusive; x = no result given; [ ] = another dose, or the depositor's remark. Calls follow the shape of the dose curve; as a rule, active = well fitted curve in the direction sought with a large enough effect; inconclusive = small, poorly fitted or top-dose-only effect, or another doubt; inactive = no such curve, though single readings can be large; an effect the other way counts as inactive or inconclusive.

SMILES	PLK1 PBD block	JMJD2A Tudor	Sfp PPTase inh	HP1b chromo inh	BAZ2B inh	G9a block
COc1ccc(S(=O)(=O)N(C)C[C@H]2Oc3ccc(NC(=O)C4CC4)cc3C(=O)N([C@H](C)CO)C[C@@H]2C)cc1	n	u	x	n	x	x
Cn1cnnc1SCC(=O)Nc1cc(S(=O)(=O)N2CCCCC2)ccc1Cl	n	n	n	n	n	x
Cn1cc(SCC(=O)Nc2ccc3c(c2)OCO3)c2ccccc21	n	n	u	n	n	25.1µM
Cc1ccc(S(=O)(=O)N2CCN(C(=O)CCc3c[nH]c4ccccc34)CC2)c(C)c1	n	n	x	n	n	8.9µM
CC1CC1C(=O)OCC(=O)Nc1ccccc1Oc1ccccc1 (stereo unspecified)	27µM	n	n	n	n	n
CCOc1ccc(N2C(=O)CC(Sc3nc4ccc(OCC)cc4s3)C2=O)cc1 (stereo unspecified)	n	n	x	n	x	x
Cc1cc(NC(c2cccnc2)c2ccc3cccnc3c2O)no1 (stereo unspecified)	n	32µM	n	n	7.9µM	35µM
Cc1cccc(C(=O)N(Cc2ccco2)Cc2ccccc2F)c1	x	n	x	n	n	n
Oc1c(Br)cc(C2N=C(c3ccccc3Cl)NO2)cc1Br (stereo unspecified)	n	40µM	n	u	n	n[0.501 µM]
O=C(N/N=C/c1ccccn1)c1ccco1	n	n	u	n	u	u
O=C(COC(=O)/C=C/c1cccc(Cl)c1)NC1CC1	n	n	x	n	n	n
COc1ccc(S(=O)(=O)NCC(c2ccc(F)cc2)N2CCOCC2)cc1Br (stereo unspecified)	n	n	x	n	n	u
COc1ccc(C2C=C(c3ccccc3)Nc3nc(NC(=O)c4ccc(C)cc4)nn32)cc1 (stereo unspecified)	x	n	x	n	n	n
O=C(Cc1c(F)cccc1Cl)NNC(=S)Nc1ccc(S(=O)(=O)Nc2ncccn2)cc1	n	n	n	n	n	28µM
COc1ccc(N2CCN(c3nc4ccccc4n3CC(=O)c3ccccc3)CC2)cc1	n	u	u	u	u	14µM
COc1ccc(Oc2ncc3nc(CCc4ccccc4)c(=O)n(CCC#N)c3n2)cc1	x	x	n	x	x	n[12.7 µM]
CN1CCN(CCCN(Cc2cccs2)C(=S)Nc2ccc(Cl)cc2)CC1	n	n	n	n	n	n
COc1ccc2c(c1)c(C)cc[n+]2Cc1ccccc1	n	n	n	n	n	n
COc1cccc(-c2nn3c(=O)cc(CN4CCN(S(=O)(=O)c5ccc(C)cc5)CC4)nc3s2)c1	x	n	x	n	n	n
COc1cc(OC)cc(-c2cc3cc4c(cc3cn2)OCO4)c1	n	n	x	n	x	x
N[C@@H](C(=O)O)c1ccc(C(=O)O)cc1	x	x	n	x	x	x
CCOC(=O)c1cc(C(C)(C)C)nc(SC)c1C#N	n	n	n	n	n	n
COC(=O)c1c(NC(=O)COC(=O)CNC(=O)c2ccco2)sc(C)c1C	n	n	n	n	n	n
O=c1[nH][nH]c2c1[C@H](c1ccc(F)cc1)O[C@H](CCC(F)(F)F)C2	7.5µM	x	x	x	x	x
COC(=O)CSc1nc2nc(C)c(Br)cc2[nH]1	n	n	n	n	n	7.9µM
SMILES	PLK1 PBD block	JMJD2A Tudor	Sfp PPTase inh	HP1b chromo inh	BAZ2B inh	G9a block
O=C(c1ccco1)N1CCN(C(=O)c2cnn(-c3ccc(Cl)cc3)c2C2CCNCC2)CC1	n	n	n	n	n	71µM
Cc1ccc(-c2csc(=Nc3ccccc3)n2Cc2ccc3c(c2)OCO3)cc1C	x	u	x	n	100µM	14µM
Cc1ccccc1CCN(C(=O)Cn1nnc2ccccc21)C(C(=O)NCC1CCCO1)c1nc2ccccc2n1C (stereo unspecified)	n	n	n	n	n	n
COc1ccc(N=Cc2c(O)c3ccccc3n2C(C)=O)cc1	n	n	18µM	n	n	25µM
COC(=O)CNC(=O)CN1C(=O)N(c2ccc(Cl)cc2)C(N(O)C(=O)Nc2ccc(Cl)cc2)C1(C)C (stereo unspecified)	n	n	n	n	n	n
CC1(C)CC(=O)C=C(NC2=CC3OC(c4ccccc4)OCC3OC2=O)C1 (stereo unspecified)	n	n	28µM	n	n	u
COC(=O)/C(=C\c1ccc([N+](=O)[O-])o1)NC(=O)c1ccccc1	n	n	n	n	n	n
COCc1ccc(C(=O)N2CCCC(C(=O)c3ccc(Cl)cc3C)C2)o1 (stereo unspecified)	18.9µM	u	n	n	n	n[0.501 µM]
COc1ccc(S(=O)(=O)N2CCOCC2)cc1NC(=O)Cc1sc(C)nc1-c1ccc(F)cc1	n	n	x	n	n	50µM
CCN1C(=O)/C(=C\c2ccc(-c3ccc([N+](=O)[O-])cc3OC)o2)SC1=Nc1cccc(C(=O)O)c1	21µM	56µM	25µM	28µM	50µM	11µM
COc1ccc(CCNC(=O)CN2CCC(C(N)=O)CC2)cc1	n	n	n	n	n	n
COc1ccc(NC(=S)NC(NC(=O)c2ccccc2Cl)C(Cl)(Cl)Cl)c([N+](=O)[O-])c1 (stereo unspecified)	n	u	n	n	u	n[12.7 µM]
CS(=O)(=O)N1Cc2ccccc2CC1C(=O)O (stereo unspecified)	n	n	n	n	u	40µM
Cc1cc(NC(=O)c2ccco2)cc(-c2nc3cc(Cl)ccc3o2)c1O	x	n	x	n	n	n
Cc1ccc2c(c1)C1CN(C)CCC1N2Sc1ccccc1[N+](=O)[O-] (stereo unspecified)	n	31.6µM	n	u	15.8µM	u
Nc1ccc(NC(=O)Nc2ccc(N)cc2)cc1	n	n	n	n	n	u
COc1ccc(CCNC(=O)c2nn(C)c3c2CS(=O)(=O)c2ccccc2-3)c(OC)c1	n	n	n	n	50µM	n
CCc1cccc(-n2c(=O)c3cccnc3n2CC(=O)Nc2ccc(OC)c(Cl)c2)c1	x	n	x	n	n	n
CCOC(=O)c1c(NC(=S)Nc2cccnc2)sc(C)c1C	u	n	n	n	u	44.7µM
CSc1nc2c(cc1C#N)CCC2	u	n	n	n	n	u
Cc1ccc(OCC(=O)Nc2ccc3c(c2)nc(CCN2CCCC2)n3C)cc1	n	x	x	x	x	x
CC(C)(C)NC(=O)COc1ccc2oc3c(c2c1)CCCC3	n	n	n	n	n	u
CCc1ccc(C(=O)CSc2nc3cc(S(=O)(=O)N4CCOCC4)ccc3n2CC)cc1	n	n	u	u	n	45µM
O=C(O)[C@H]1Cc2ccccc2CN1S(=O)(=O)c1ccc(F)cc1	n	n	n	n	n	n
